# Key:
# Experiment in all cases: SPOT peptide array binding signal intensity (averaged, normalized) (arbitrary units (background-subtracted, floor 0; scale differs between SH3 domains)); higher = stronger binding of the SH3 domain to the peptide
# [1] = target: AgAbp1
# Procedure, shortened: (§1)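 To measure binding, SH3 domains from four yeast species were fused to GST, expressed in E. coli BL21(DE3) and purified on glutathione Sepharose. Each domain was incubated at 10 μg/ml overnight at 4°C on cellulose membranes with synthetic 15-mer peptides whose cysteines were replaced by serines. Anti-GST antibody, an HRP anti-mouse secondary and luminol were used for detection, and images were quantified with Genespotter. Reported binding signal is normalized, background-subtracted spot intensity averaged over replicates, in arbitrary units that differ between domains.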
# [2] = target: AgBbc1
# Procedure, shortened: as §1
# [3] = target: AgBem1-D1
# Procedure, shortened: as §1
# [4] = target: AgBzz1-D1
# Procedure, shortened: as §1
# [5] = target: AgBzz1-D2
# Procedure, shortened: as §1
# [6] = target: AgCyk3
# Procedure, shortened: as §1
# [7] = target: AgFus1
# Procedure, shortened: as §1
# [8] = target: AgHof1
# Procedure, shortened: as §1
# [9] = target: AgHse1
# Procedure, shortened: as §1
# [10] = target: AgLsb1
# Procedure, shortened: as §1
# [11] = target: AgLsb4
# Procedure, shortened: as §1
# [12] = target: AgMyo5
# Procedure, shortened: as §1
# [13] = target: AgNbp2
# Procedure, shortened: as §1
# [14] = target: AgRvs167
# Procedure, shortened: as §1
# [15] = target: AgSho1
# Procedure, shortened: as §1
# [16] = target: AgSla1-D1-D2
# Procedure, shortened: as §1
# [17] = target: AgSla1-D3
# Procedure, shortened: as §1
# [18] = target: CaAbp1-D1
# Procedure, shortened: as §1
# [19] = target: CaAbp1-D2
# Procedure, shortened: as §1
# [20] = target: CaBbc1
# Procedure, shortened: as §1
# [21] = target: CaBem1-D1
# Procedure, shortened: as §1
# [22] = target: CaBzz1-D1
# Procedure, shortened: as §1
# [23] = target: CaBzz1-D2
# Procedure, shortened: as §1
# [24] = target: CaCyk3
# Procedure, shortened: as §1
# [25] = target: CaFus1
# Procedure, shortened: as §1
# [26] = target: CaHof1
# Procedure, shortened: as §1
# [27] = target: CaHse1
# Procedure, shortened: as §1
# [28] = target: CaLsb1
# Procedure, shortened: as §1
# [29] = target: CaLsb4
# Procedure, shortened: as §1
# [30] = target: CaMyo5
# Procedure, shortened: as §1
# [31] = target: CaNbp2
# Procedure, shortened: as §1
# [32] = target: CaRvs167
# Procedure, shortened: as §1
# [33] = target: CaRvs167-3
# Procedure, shortened: as §1
# [34] = target: CaSho1
# Procedure, shortened: as §1
# [35] = target: CaSla1-D1-D2
# Procedure, shortened: as §1
# [36] = target: CaSla1-D3
# Procedure, shortened: as §1
# [37] = target: ScAbp1
# Procedure, shortened: as §1
# [38] = target: ScBbc1
# Procedure, shortened: as §1
# [39] = target: ScBem1-D1
# Procedure, shortened: as §1
# [40] = target: ScBzz1-D1
# Procedure, shortened: as §1
# [41] = target: ScBzz1-D2
# Procedure, shortened: as §1
# [42] = target: ScCyk3
# Procedure, shortened: as §1
# [43] = target: ScFus1
# Procedure, shortened: as §1
# [44] = target: ScHof1
# Procedure, shortened: as §1
# [45] = target: ScHse1
# Procedure, shortened: as §1
# [46] = target: ScLsb1
# Procedure, shortened: as §1
# [47] = target: ScLsb2
# Procedure, shortened: as §1
# [48] = target: ScLsb3
# Procedure, shortened: as §1
# [49] = target: ScLsb4
# Procedure, shortened: as §1
# [50] = target: ScMyo3
# Procedure, shortened: as §1
# [51] = target: ScMyo5
# Procedure, shortened: as §1
# [52] = target: ScNbp2
# Procedure, shortened: as §1
# [53] = target: ScPex13
# Procedure, shortened: as §1
# [54] = target: ScRvs167
# Procedure, shortened: as §1
# [55] = target: ScSho1
# Procedure, shortened: as §1
# [56] = target: ScSla1-D1-D2
# Procedure, shortened: as §1
# [57] = target: ScSla1-D3
# Procedure, shortened: as §1
# [58] = target: SpAbp1-D1
# Procedure, shortened: as §1
# [59] = target: SpBbc1
# Procedure, shortened: as §1
# [60] = target: SpBzz1-D1
# Procedure, shortened: as §1
# [61] = target: SpBzz1-D2
# Procedure, shortened: as §1
# [62] = target: SpCyk3
# Procedure, shortened: as §1
# [63] = target: SpHof1
# Procedure, shortened: as §1
# [64] = target: SpHof1-2
# Procedure, shortened: as §1
# [65] = target: SpHof1-3
# Procedure, shortened: as §1
# [66] = target: SpHse1
# Procedure, shortened: as §1
# [67] = target: SpLsb1
# Procedure, shortened: as §1
# [68] = target: SpLsb4
# Procedure, shortened: as §1
# [69] = target: SpMyo1
# Procedure, shortened: as §1
# [70] = target: SpNbp2
# Procedure, shortened: as §1
# [71] = target: SpPex13
# Procedure, shortened: as §1
# [72] = target: SpRvs167
# Procedure, shortened: as §1
# [73] = target: SpSla1-D1-D2
# Procedure, shortened: as §1
# [74] = target: SpSla1-D3
# Procedure, shortened: as §1
binder,measurement,setting,value
TKHKAPPPPPPTAET,SPOT peptide array binding signal intensity,[1],1
same,SPOT peptide array binding signal intensity,[2],≤ 0
same,SPOT peptide array binding signal intensity,[3],≤ 0
same,SPOT peptide array binding signal intensity,[4],2000
same,SPOT peptide array binding signal intensity,[5],338
same,SPOT peptide array binding signal intensity,[6],≤ 0
same,SPOT peptide array binding signal intensity,[7],≤ 0
same,SPOT peptide array binding signal intensity,[8],≤ 0
same,SPOT peptide array binding signal intensity,[9],4
same,SPOT peptide array binding signal intensity,[10],≤ 0
same,SPOT peptide array binding signal intensity,[11],≤ 0
same,SPOT peptide array binding signal intensity,[12],21.8
same,SPOT peptide array binding signal intensity,[13],39.5
same,SPOT peptide array binding signal intensity,[14],4
same,SPOT peptide array binding signal intensity,[15],≤ 0
same,SPOT peptide array binding signal intensity,[16],3
same,SPOT peptide array binding signal intensity,[17],774
same,SPOT peptide array binding signal intensity,[18],12
same,SPOT peptide array binding signal intensity,[19],≤ 0
same,SPOT peptide array binding signal intensity,[20],≤ 0
same,SPOT peptide array binding signal intensity,[21],42.5
same,SPOT peptide array binding signal intensity,[22],4620
same,SPOT peptide array binding signal intensity,[23],3490
same,SPOT peptide array binding signal intensity,[24],1
same,SPOT peptide array binding signal intensity,[25],4.5
same,SPOT peptide array binding signal intensity,[26],1
same,SPOT peptide array binding signal intensity,[27],5.5
same,SPOT peptide array binding signal intensity,[28],≤ 0
same,SPOT peptide array binding signal intensity,[29],≤ 0
same,SPOT peptide array binding signal intensity,[30],0.25
same,SPOT peptide array binding signal intensity,[31],≤ 0
same,SPOT peptide array binding signal intensity,[32],≤ 0
same,SPOT peptide array binding signal intensity,[33],4
same,SPOT peptide array binding signal intensity,[34],≤ 0
same,SPOT peptide array binding signal intensity,[35],6.5
same,SPOT peptide array binding signal intensity,[36],≤ 0
same,SPOT peptide array binding signal intensity,[37],1.5
same,SPOT peptide array binding signal intensity,[38],≤ 0
same,SPOT peptide array binding signal intensity,[39],3
same,SPOT peptide array binding signal intensity,[40],5910
same,SPOT peptide array binding signal intensity,[41],5
same,SPOT peptide array binding signal intensity,[42],≤ 0
same,SPOT peptide array binding signal intensity,[43],18
same,SPOT peptide array binding signal intensity,[44],≤ 0
same,SPOT peptide array binding signal intensity,[45],≤ 0
same,SPOT peptide array binding signal intensity,[46],0.25
same,SPOT peptide array binding signal intensity,[47],≤ 0
same,SPOT peptide array binding signal intensity,[48],≤ 0
same,SPOT peptide array binding signal intensity,[49],≤ 0
same,SPOT peptide array binding signal intensity,[50],160
same,SPOT peptide array binding signal intensity,[51],112
same,SPOT peptide array binding signal intensity,[52],3.5
same,SPOT peptide array binding signal intensity,[53],0.75
same,SPOT peptide array binding signal intensity,[54],1.5
same,SPOT peptide array binding signal intensity,[55],2.5
same,SPOT peptide array binding signal intensity,[56],≤ 0
same,SPOT peptide array binding signal intensity,[57],4
same,SPOT peptide array binding signal intensity,[58],≤ 0
same,SPOT peptide array binding signal intensity,[59],2
same,SPOT peptide array binding signal intensity,[60],240
same,SPOT peptide array binding signal intensity,[61],6.25
same,SPOT peptide array binding signal intensity,[62],0.5
same,SPOT peptide array binding signal intensity,[63],1
same,SPOT peptide array binding signal intensity,[64],≤ 0
same,SPOT peptide array binding signal intensity,[65],≤ 0
same,SPOT peptide array binding signal intensity,[66],≤ 0
same,SPOT peptide array binding signal intensity,[67],0.5
same,SPOT peptide array binding signal intensity,[68],≤ 0
same,SPOT peptide array binding signal intensity,[69],215
same,SPOT peptide array binding signal intensity,[70],14.5
same,SPOT peptide array binding signal intensity,[71],≤ 0
same,SPOT peptide array binding signal intensity,[72],≤ 0
same,SPOT peptide array binding signal intensity,[73],2
same,SPOT peptide array binding signal intensity,[74],1
RKNRAPPQRPRFNRD,SPOT peptide array binding signal intensity,[31],1750
same,SPOT peptide array binding signal intensity,[32],31.5
same,SPOT peptide array binding signal intensity,[33],53
same,SPOT peptide array binding signal intensity,[34],423
same,SPOT peptide array binding signal intensity,[35],1480
same,SPOT peptide array binding signal intensity,[36],15
same,SPOT peptide array binding signal intensity,[37],153
same,SPOT peptide array binding signal intensity,[38],338
same,SPOT peptide array binding signal intensity,[39],26
same,SPOT peptide array binding signal intensity,[40],162
same,SPOT peptide array binding signal intensity,[41],16.5
same,SPOT peptide array binding signal intensity,[42],138
same,SPOT peptide array binding signal intensity,[43],293
same,SPOT peptide array binding signal intensity,[44],1.5
same,SPOT peptide array binding signal intensity,[45],1230
same,SPOT peptide array binding signal intensity,[46],248
same,SPOT peptide array binding signal intensity,[47],119
same,SPOT peptide array binding signal intensity,[48],1430
same,SPOT peptide array binding signal intensity,[49],53
same,SPOT peptide array binding signal intensity,[50],22
same,SPOT peptide array binding signal intensity,[51],14.5
same,SPOT peptide array binding signal intensity,[52],4260
same,SPOT peptide array binding signal intensity,[53],88.8
same,SPOT peptide array binding signal intensity,[54],238
same,SPOT peptide array binding signal intensity,[55],845
same,SPOT peptide array binding signal intensity,[56],1900
same,SPOT peptide array binding signal intensity,[57],49
same,SPOT peptide array binding signal intensity,[58],917
same,SPOT peptide array binding signal intensity,[59],54
same,SPOT peptide array binding signal intensity,[60],853
same,SPOT peptide array binding signal intensity,[61],9.75
same,SPOT peptide array binding signal intensity,[62],10
same,SPOT peptide array binding signal intensity,[63],285
same,SPOT peptide array binding signal intensity,[64],16.2
same,SPOT peptide array binding signal intensity,[65],360
same,SPOT peptide array binding signal intensity,[66],367
same,SPOT peptide array binding signal intensity,[67],154
same,SPOT peptide array binding signal intensity,[68],793
same,SPOT peptide array binding signal intensity,[69],15.5
same,SPOT peptide array binding signal intensity,[70],726
same,SPOT peptide array binding signal intensity,[71],30
same,SPOT peptide array binding signal intensity,[72],98.7
same,SPOT peptide array binding signal intensity,[73],61
same,SPOT peptide array binding signal intensity,[74],7.5

# Reference: the supplement of paper PMC4466140
